Bioassay records from PubChem.
CYP2C9 act – increases human cytochrome P450 2C9 activity | P11712 | recombinant CYP2C9, luciferin-H conversion, luminescence; stronger effect = higher value; factor 1 = untreated enzyme, 0 = blocked | activation factor at 5 µM | 96,000 compounds, 1.4% hits;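 active = activation factor of 2 or more for CYP2C9 at a 5 µM dose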;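 note: 0 = sulfaphenazole-blocked wells and 1 = vehicle-only wells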
CYP2C9 inhib – human CYP2C9 inhibition; CYP2C9 Supersomes, luciferin-H conversion, luminescence; inhibition, % at 5 µM; 96,000 compounds, 20% hits; AID 777;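 active = blocking of liver enzyme CYP2C9 beyond about 50% at 5 µM, limit read from the data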
MRP reversal – reverses drug resistance mediated by MRP; H69AR cells + 2 uM doxorubicin, CellTiter-Glo, 72 h; differential viability (reversal), % at 10 µM; 85,000 compounds, 0.04% hits;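 active = viability drop by adding the cancer drug above about 55%, with treated viability meeting a 40% cutoff, limit read from the data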;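 note: viability without doxorubicin minus viability with 2 µM doxorubicin for each compound; larger differential means the compound sensitizes cells more to doxorubicin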
MRP-1 activ – MRP-1 activation; H69AR cells + doxorubicin, viability rescue, CellTiter-Glo; viability increase, % at 10 µM; 140,000 compounds, 0.61% hits; AID 799;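 active = viability gain under doxorubicin at or above a set limit, the compound median plus 3 SD, cut at about 4.7% in these data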;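 note: MRP-1 overexpressing cells given doxorubicin 25 µM after compound pretreatment; 18-22 h compound pretreatment then 72 h with doxorubicin before readout; 0% = doxorubicin-only wells and 100% = vehicle-treated cells without doxorubicin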
CYP2C19 act – cytochrome P450 2C19 (human) activation; AID 1025; recombinant CYP2C19, luciferin-H EGE luminescence; stronger effect = higher value; 0 = fully inhibited enzyme, 1 = untreated enzyme; 96,000 tested, under 10 active; activation factor at 5 µM; P33261;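 active = activation factor of at least 2 at 5 µM in the primary screen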;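 note: 0 = wells with 2.5 mM tranylcypromine and 1 = vehicle-only wells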
Target sequence (P33261 whole entry, looked up): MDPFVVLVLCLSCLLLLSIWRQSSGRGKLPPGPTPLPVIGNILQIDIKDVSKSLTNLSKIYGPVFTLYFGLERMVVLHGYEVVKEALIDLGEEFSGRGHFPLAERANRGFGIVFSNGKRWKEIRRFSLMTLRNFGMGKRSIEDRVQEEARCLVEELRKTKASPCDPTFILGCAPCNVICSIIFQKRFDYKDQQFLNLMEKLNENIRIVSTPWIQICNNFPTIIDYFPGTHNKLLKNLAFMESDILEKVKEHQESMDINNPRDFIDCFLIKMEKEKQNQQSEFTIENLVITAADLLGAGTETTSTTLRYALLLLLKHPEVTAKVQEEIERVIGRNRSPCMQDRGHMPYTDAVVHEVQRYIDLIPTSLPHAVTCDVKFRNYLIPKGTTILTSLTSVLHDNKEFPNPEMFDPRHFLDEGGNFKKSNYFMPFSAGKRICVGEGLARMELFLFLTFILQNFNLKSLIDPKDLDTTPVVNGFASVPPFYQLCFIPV
CYP2C19 inhib – human CYP2C19 inhibition | CYP2C19 Supersomes, luciferin-H EGE luminescence, 30 min | inhibition, % at 5 µM | 96,000 compounds, 21% hits;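 active = CYP2C19 inhibition above a set limit at 5 µM in the primary screen, cut at about 50% in these data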;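 note: plate controls were negative control wells for no effect and 2.5 mM tranylcypromine positive control for full effect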
Starred values were filed as active, the others as inactive; . = no result shown. An excerpt weighted towards active compounds, which were near 21% of everything screened.

SMILES	CYP2C9 act	CYP2C9 inhib	MRP reversal	MRP-1 activ	CYP2C19 act	CYP2C19 inhib
O=C(C1CCN(S(=O)(=O)N2CCC3(CC2)OCCO3)CC1)N1CCC(Cc2ccccc2)CC1	0.2	76*	-12	-3	0.4	58*
CCOC(=O)C1=C(C)Nc2sc(C(=O)c3ccc(F)cc3)c(N)c2C1c1ccc(C(=O)OC)cc1 (stereo not given)	.	.	.	1	.	.
COC(=O)c1cc(NC(=O)C2CCCN(S(=O)(=O)c3c(C)n[nH]c3C)C2)cc(C(=O)OC)c1 (stereo not given)	.	.	0	.	.	.
CCCCOc1ccccc1N	0.9	6	3	0	1	1
N#Cc1c(NC(=O)CCN2C(=O)c3ccccc3C2=O)oc(-c2ccccc2)c1-c1ccccc1	0.2	82*	.	2	0.7	30
O=C(COC(=O)C1(c2ccc(F)cc2)CCCC1)N1CCc2ccccc21	.	.	.	-2	.	.
CCCCOc1ccc(C(=O)N2CCC(C)CC2)cc1	0.5	54*	24	1	0.3	70*
Cc1ccc(C)c(S(=O)(=O)N2CCN(C(=O)c3cnccn3)CC2)c1	0.5	51*	-1	-1	0.5	51*
Cc1ccnc(NC(=O)c2ccc(N3C(=O)CCC3=O)cc2)c1	1	-4	-7	-1	1.1	-6
COc1ccc(OC)c(-n2c(SCC(=O)Nc3cc(C)on3)nnc2-c2c[nH]c3ccccc23)c1	0.3	68*	2	-3	0.2	84*
Cc1ccc(NC(=O)c2oc3ccc(S(=O)(=O)N4CCC5(CC4)OCCO5)cc3c2C)cc1C	.	.	12	-4	.	.
Cc1cc(C)c(C#N)c(SCS(=O)Cc2ccc(Cl)cc2)n1 (stereo not given)	0.4	59*	10	0	0.1	95*
CN(C)S(=O)(=O)Nc1ccccc1C(N)=O	1.5	-52	6	0	1	-1
COc1cc(/C=N/NC(=O)Cn2nc([N+](=O)[O-])cc2C)cc(Br)c1OCc1ccccc1	0.3	74*	9	0	0.4	59*
CCN(CC)S(=O)(=O)c1cc(NC(=O)CSc2nc3c(cc2C#N)C(=O)CC(C)(C)C3)ccc1C	.	.	.	-1	.	.
COC(=O)C1=C(C(=O)OC)C2(OC1c1ccccc1C)C(=O)c1ccccc1C2=O (stereo not given)	.	.	28	1	.	.
Cc1ccc(C(=O)NCCc2csc(C)n2)cc1	0.5	53*	13	-1	0.9	13
O=C(/C=C/c1ccc(F)cc1)NCCc1ccc2c(c1)OCCO2	.	.	.	-1	.	.
Cc1cc(O)c(/C=N/Nc2ccccc2Cl)c(=O)o1	0.7	27	.	-1	0.7	30
COCCN1C(=O)N[C@@H](c2ccco2)C(C(C)=O)=C1C	.	.	.	0	.	.
Cc1ccc(OCC(=O)Nn2cnnc2)c(Br)c1	.	.	14	-1	.	.
CCOC(=O)c1ccc(NC(=O)CN(Cc2ccc(Cl)cc2)S(C)(=O)=O)cc1	0.2	83*	-23	-5	0.1	94*
COc1ccccc1CNC(=O)CCCN1C(=O)COc2ccc(C)cc21	1.4	-39	23	1	0.4	62*
COC(=O)c1nn(-c2ccc(Cl)cc2)c(=O)cc1Sc1ccccn1	1	4	.	0	0.9	11
O=c1c2c(C(F)(F)F)cc(C(F)(F)F)nc2[nH]n1-c1ccccc1	0.2	84*	5	0	1	2
SMILES	CYP2C9 act	CYP2C9 inhib	MRP reversal	MRP-1 activ	CYP2C19 act	CYP2C19 inhib
Cc1ccc(C(=O)CSc2cc(C)nc(SCC(=O)c3ccccc3)n2)cc1	0.3	73*	10	0	0.7	33
CCc1ccccc1NC(=O)CSc1nnc([C@H](CCSC)NC(=O)OC(C)(C)C)o1	0.4	65*	10	-3	0.5	51*
O=C(CCSc1nc2ccccc2o1)N1CCOCC1	.	.	6	0	.	.
Cc1ccc(C(=O)CSc2nnc(CNc3ccc(C)cc3C)n2Cc2ccco2)cc1	0.3	73*	-6	-5	0.2	75*
CC(=O)NC(CC(C)C)C(=O)NC(=O)NCc1ccccc1 (stereo not given)	1.1	-5	2	2	0.8	20
CC(=O)c1ccc(N2CCN(C(=S)Nc3ccccc3F)CC2)cc1	.	.	.	0	.	.
CC1(C)Cc2c(sc3c4nnnn4c4nnnn4c23)CO1	0.9	7	-1	-2	0.9	7
CC(=O)NC(C)C(=O)OCC(=O)Nc1ccc(Br)cc1 (stereo not given)	0.8	16	-7	-1	0.5	54*
CCC(CC)NC(=O)COC(=O)c1ccc(OCC(=O)Nc2ccccc2OC)c(OC)c1	0.6	44	.	1	0.3	71*
CCC(OC(=O)c1nsc(Cl)c1Cl)C(=O)NCc1ccco1 (stereo not given)	0.4	57*	8	1	0.4	59*
CCc1ccc(CNc2ccc(N3CCN(C(C)=O)CC3)cc2)cc1	0.6	38	8	-4	0.4	56*
